From PubChem BioAssay AID2796 (The Scripps Research Institute Molecular Screening Center, 2010)
Out of some 320,000 compounds screened, about 8,000 (2.5%) were called active. The full list was thinned out, with actives kept by preference. A number with no mark means an inactive call. Rule as the data show it: active = activation above about 47%; inactive = the rest.

These compounds were tested against Aryl hydrocarbon receptor (Homo sapiens) (UniProt P35869) (assay: AHR activators, primary screen, cell-based, luminescence, luciferase reporter, human (AID 2796;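 also: 0% = vehicle wells and 100% = reference agonist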)). Conditions: AHR-responsive luciferase reporter cells, at 5 µM, stronger effect = higher value.
Sequence of Aryl hydrocarbon receptor (Homo sapiens) (P35869 whole entry, looked up): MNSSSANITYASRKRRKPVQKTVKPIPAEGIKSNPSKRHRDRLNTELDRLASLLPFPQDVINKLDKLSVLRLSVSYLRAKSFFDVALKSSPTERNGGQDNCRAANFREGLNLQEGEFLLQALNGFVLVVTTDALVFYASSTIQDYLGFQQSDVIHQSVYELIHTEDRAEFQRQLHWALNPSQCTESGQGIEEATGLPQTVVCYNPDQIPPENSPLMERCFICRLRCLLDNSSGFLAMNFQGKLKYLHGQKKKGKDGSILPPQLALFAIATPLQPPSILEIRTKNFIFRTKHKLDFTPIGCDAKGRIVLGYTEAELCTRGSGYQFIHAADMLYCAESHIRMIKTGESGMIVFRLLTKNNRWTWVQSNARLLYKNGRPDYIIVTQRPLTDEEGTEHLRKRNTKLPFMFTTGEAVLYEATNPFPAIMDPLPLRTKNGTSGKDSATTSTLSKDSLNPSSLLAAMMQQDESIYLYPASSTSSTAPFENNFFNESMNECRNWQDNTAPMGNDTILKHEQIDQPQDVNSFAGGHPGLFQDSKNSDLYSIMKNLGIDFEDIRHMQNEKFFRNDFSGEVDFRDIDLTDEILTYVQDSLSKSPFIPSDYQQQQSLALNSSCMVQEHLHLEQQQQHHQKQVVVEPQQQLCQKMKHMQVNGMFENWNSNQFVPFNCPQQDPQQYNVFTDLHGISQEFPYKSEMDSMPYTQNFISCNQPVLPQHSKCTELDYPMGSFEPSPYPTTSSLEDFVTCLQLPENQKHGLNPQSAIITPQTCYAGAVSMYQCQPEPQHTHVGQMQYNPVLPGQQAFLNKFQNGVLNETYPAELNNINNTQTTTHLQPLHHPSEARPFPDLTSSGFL

SMILES | activation
Cc1nn(C)cc1C(=O)NNC(=S)Nc1ccc(Cl)cc1 | 29.1%
COc1cc(C#Cc2ccc3cc(CCCO)oc(=O)c3c2)cc(OC)c1 | 1.38%
Cc1cc(=O)oc2cc(OCC(=O)N3CCN(c4ccc(F)cc4)CC3)c(Cl)cc12 | -0.42%
CCOc1ccccc1NC(=O)c1cccnc1 | 93.9% (active)
Oc1c(Cl)cc(Cl)c(Cl)c1Cc1c(O)c(Cl)cc(Cl)c1Cl | 0.28%
Oc1[nH]c2ccc(Br)cc2c1N=Nc1nn[nH]n1 | 16.2%
COc1ccc(-c2csc(NC(=O)COC(=O)c3ccc(Br)o3)n2)cc1 | 15.7%
CCSc1nsc(NC(=O)Nc2ccccc2OC)n1 | -2.87%
CN(CC(=O)Nc1ccc(Cl)cc1)CC(=O)Nc1cccc2ccccc12 | 5.21%
CC(C)n1cnc2c(Nc3cccc(Cl)c3)nc(N(CCO)CCCO)nc21 | 95.2% (active)
CCn1c(=O)c([N+](=O)[O-])c(NCc2ccc3c(c2)OCO3)c2ccccc21 | 47.1% (active)
COC(=O)c1cc(C(=O)OCC(=O)Nc2cc(C)on2)cc([N+](=O)[O-])c1 | 0.26%
NS(=O)(=O)c1ccc(NC(=S)NC(=O)c2cccnc2)cc1 | 56.7% (active)
O=C(COC(=O)c1ccc(F)cc1)NCC1COc2ccccc2O1 (stereo not drawn) | -0.1%
COc1cccc2sc3cc(NCC[C@@H]4CCCN4C)ccc3c(=O)c12 | 72.2% (active)
O=C(COc1ccc(Br)cc1F)NCC1(N2CCCCC2)CCCCC1 | -0.81%
CC(C)NS(=O)(=O)c1ccc(NC(=O)c2cccnc2)cc1 | 0.76%
COc1ccc(Nc2nc(-c3cccnc3)nc3ccccc23)cn1 | -0.65%
Cn1ncc(Br)c1C(=O)NC1CCCC1 | -3.04%
COc1ccc(C(=O)N2CCN(c3ccc(C(C)=O)cc3F)CC2)cc1S(=O)(=O)NC1CC1 | 2.09%
Cc1ccccc1N1C(=O)C(Oc2ccc(Cl)cc2)C1CNCC1CCCO1 (stereo not drawn) | -0.77%
CCCn1nnc2sc3c(c2c1=O)CCC(C)C3 (stereo not drawn) | -0.09%
CCCCCCSc1ccc(-c2nc3ccc(Cl)cn3c2NCc2ccccc2)cc1 | 1.54%
CN(c1ccccc1)c1ccc(/C=c2\s/c(=C(/C#N)C(=O)C(C)(C)C)n(Cc3ccco3)c2=O)cc1 | 0.79%
OC(COCCC12CC3CC(CC(C3)C1)C2)CN1CCCCC1 (stereo not drawn) | 0.68%
CCN(CCn1cccn1)Cc1cn[nH]c1-c1ccc(OC)cc1F | 1.96%
CN1c2ccc([N+](=O)[O-])cc2C(C)(C)C12C=Cc1cc(C(=O)O)ccc1O2 (stereo not drawn) | 0.9%
Cc1cc(NC(=O)COC(=O)COc2ccc(Cl)cc2C)c([N+](=O)[O-])cc1C | 4.86%
